Assay results as given in PubChem BioAssay (NCATS).
Records with an inconclusive call do not appear. The source made the active and inactive calls. The call rests on the fitted dose curve; in most records, active means well fitted inhibition curve with a large enough effect; inconclusive means small, poorly fitted or top-dose-only effect; inactive means flat fitted curve, though single readings scatter.

Legend:
Assay in all cases: qHTS profiling for inhibitors of Plasmodium falciparum proliferation (AID 504749); further: nearly all actives have a fitted effect of over 60% in size
Settings in all cases: P. falciparum in erythrocytes, SYBR Green DNA, 72 h; series mostly up to 28.7 µM
CP247 = system: CP247
In short: (§1)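 SYBR Green fluorescence of parasite DNA, read after lysis and overnight dark incubation, measured growth over 72 h in erythrocyte culture at 0.3% parasitemia and 2.5% hematocrit. Data normalised to DMSO and 0.29 uM artemisinin, with plate-drift correction.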

CP250 = system: CP250
In short: as §1

CP252 = system: CP252
In short: as §1

CP256 = system: CP256
In short: as §1

CP260 = system: CP260
In short: as §1

CP262 = system: CP262
In short: as §1

CP265 = system: CP265
In short: as §1

CP266 = system: CP266
In short: as §1

CP268 = system: CP268
In short: as §1

CP269 = system: CP269
In short: as §1

CP286 = system: CP286
In short: as §1

CP291 = system: CP291
In short: as §1

CP297 = system: CP297
In short: as §1

CP305 = system: CP305
In short: as §1

CP315 = system: CP315
In short: as §1

CP325 = system: CP325
In short: as §1

CP329 = system: CP329
In short: as §1

DFO2036 = system: DFO2036
In short: as §1

DIV14 = system: DIV14
In short: as §1

CP335 = system: CP335
In short: as §1

Measured: Potency

C=CCN1CCc2nc(N)sc2CC1
inactive: CP247 | CP250 | CP252 | CP256 | CP260 | CP262 | CP265 | CP266 | CP268 | CP269 | CP286 | CP291 | CP297 | CP305 | CP315 | CP325 | CP329 | DFO2036 | DIV14

OCCOCCN1CCN(C2=Nc3ccccc3Sc3ccccc32)CC1
inactive: CP247 | CP250 | CP252 | CP256 | CP260 | CP262 | CP265 | CP268 | CP269 | CP286 | CP291 | CP297 | CP305 | CP315 | CP325 | CP329 | CP335 | DFO2036

O=C(Nc1ncc([N+](=O)[O-])s1)c1cccs1
inactive: CP247 | CP250 | CP252 | CP256 | CP260 | CP262 | CP265 | CP268 | CP269 | CP286 | CP291 | CP297 | CP305 | CP315 | CP325 | CP329 | CP335 | DFO2036 | DIV14

COc1ccc(CN(CCN(C)C)c2ncccn2)cc1
inactive: CP247 | CP250 | CP252 | CP256 | CP260 | CP262 | CP265 | CP268 | CP269 | CP286 | CP291 | CP297 | CP305 | CP315 | CP325 | CP329 | CP335 | DFO2036 | DIV14

CCCCCCCCOc1ccc(C(=O)c2ccccc2)c(O)c1
inactive: CP247 | CP250 | CP252 | CP256 | CP260 | CP262 | CP265 | CP268 | CP269 | CP286 | CP291 | CP297 | CP305 | CP315 | CP325 | CP329 | CP335 | DFO2036 | DIV14

NCCNc1cccc2ccccc12
inactive: CP247 | CP250 | CP252 | CP256 | CP260 | CP262 | CP265 | CP266 | CP268 | CP269 | CP286 | CP291 | CP305 | CP315 | CP325 | CP329

CCOc1ccc(NC(C)=O)cc1
inactive: CP247 | CP250 | CP252 | CP256 | CP260 | CP262 | CP265 | CP266 | CP268 | CP269 | CP286 | CP291 | CP297 | CP305 | CP315 | CP325 | CP329 | DFO2036 | DIV14

C#C[C@]1(O)CC[C@H]2[C@@H]3CCC4=Cc5oncc5C[C@]4(C)[C@H]3CC[C@@]21C
inactive: CP247 | CP250 | CP252 | CP256 | CP260 | CP262 | CP265 | CP266 | CP268 | CP269 | CP286 | CP291 | CP305 | CP315 | CP325 | CP329 | CP335 | DFO2036 | DIV14

Cc1ccc(S(=O)(=O)NC(=O)NC2CCCC2)cc1
inactive: CP247 | CP250 | CP252 | CP256 | CP260 | CP262 | CP265 | CP268 | CP269 | CP286 | CP291 | CP305 | CP315 | CP325 | CP329 | CP335 | DFO2036 | DIV14

CC(C)Cc1ccc(CC(=O)O)cc1
inactive: CP247 | CP250 | CP252 | CP256 | CP260 | CP262 | CP265 | CP266 | CP268 | CP269 | CP286 | CP291 | CP297 | CP305 | CP325 | CP329 | CP335 | DFO2036 | DIV14

O=C1C(O)=C(O)C(=O)C(O)=C1O
inactive: CP247 | CP250 | CP252 | CP256 | CP260 | CP262 | CP265 | CP266 | CP268 | CP269 | CP291 | CP305 | CP315 | CP325 | CP329 | CP335 | DFO2036 | DIV14
